# Measurements published in PubChem BioAssay.
# “And” between values parts separate entries of the source, which are not always exact repeats. Equal values may be shown once. Where a structure was tested more than once in an assay, its records may differ in their call. The source made the active and inactive calls.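 How the source made its calls, unless noted: active means compounds whose cell count with miR-34 switched on is under 0.7 times the count with it off; inactive means the rest.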
# Tests used:
# [1] = liver-stage malaria parasite growth inhibition, primary screen, cell-based, HepG2, luciferase luminescence, HepG2 viability (AID 624349; in the data active means parasite load remaining mostly below about 12%, no sharp cut-off; inactive means mostly above about 10%;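 further: 100% = mean of DMSO negative control wells on the same plate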); settings: P. berghei liver stage in HepG2, luciferase luminescence, concentration not given here; parasite load remaining: stronger effect = lower value; viability: measured here: HepG2 viability without parasites
# [2] = stimulators of nuclear beta-catenin in C2C12, primary screen, imaging, WNT3A-conditioned medium, mouse C2C12, NPC library (AID 1117326; in the data active means nuclear beta-catenin stimulation mostly above about 4.2%, no sharp cut-off; inactive means mostly below about 10%); settings: stronger effect = higher value
# [3] = stimulators of insulin release from INS-1E, primary screen, cell-based, 5 mM glucose, NPC library (AID 1117329;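 active means compound raises insulin release from rat beta cells at 5 mM glucose, no numeric limit stated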); settings: rat INS-1E insulin secretion, at 10 µM, stronger effect = higher value
# [4] = growth inhibition of GSK3B-pretreated HCT116 cells – cell-based, CellTiter-Glo, 0.2 to 20 µM (AID 1117336;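 active means compounds lowering colon cancer cell viability after pretreatment blocking the GSK3B kinase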); settings: HCT116 viability after GSK3B inhibitor, at 20 µM, stronger effect = higher value
# [5] = inhibition of endothelial tube formation, primary screen, imaging, VEGF stimulated, CD31 staining, tube area, NPC library (AID 1117340;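 active means compound that reduces growth-factor-driven endothelial tube area in a mixed cell culture, no cutoff stated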); settings: VEGF-stimulated ADSC/ECFC co-culture, at 10 µM, stronger effect = higher value
# [6] = glucagon-like peptide 1 release enhancers, primary assay, NCI-H716 cell line, NPC library (AID 1117341;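 active means compound raises GLP1 secretion from the human gut endocrine cells, with no numeric limit stated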); settings: NCI-H716 cells, at 10 µM, stronger effect = higher value
# [7] = HCT116 colon cancer cell growth inhibition, primary screen, CellTiter-Glo luminescence, NPC library (AID 1117342;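 active means compounds that lower survival of HCT116 colon cancer cells in the luminescence readout, no numeric limit stated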); settings: at 20 µM (top of the series)
# [8] = CellTiter-Glo luminescent readout of SW480 viability loss, NPC library primary (AID 1117343;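 active means compounds that lower viability of the colon cancer cells in the luminescence readout, with no numeric limit stated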); settings: CellTiter-Glo luminescence; at 20 µM (top of the series) unless noted
# [9] = decreased DLD-1 cellular survival, CellTiter-Glo luminescent readout, NPC compound collection, primary HTS (AID 1117346;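 active means compounds that lower survival of DLD-1 colon cancer cells in the luminescence readout, no cutoff given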); settings: DLD-1 viability, CellTiter-Glo luminescence; at 20 µM (top of the series)
# [10] = differential killing of epithelial or mesenchymal cells, primary screen, imaging, PC-3E GFP, TEM4-18 mCherry, co-culture (AID 1345086;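 active means compounds killing one labelled cell type while sparing the other, by normalised counts and ratio limits, not self-fluorescent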;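 on all read-outs here: cells exposed to compound for 72 h before imaging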;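 on red/green cell ratio (normalised): normalised mesenchymal count divided by normalised epithelial count so high means epithelial killing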); settings: imaging cell counts, at 1 µM; for red/green cell ratio (normalised): actives lie on both sides, counts scaled to control wells, 1 = unselective
# [11] = sensitizers of A549 cells to miR-34 induction, primary screen, imaging, A549 dox-inducible miR-34, nuclei and caspase counts (AID 1347080); settings: A549 miR-34 inducible, Hoechst nuclei count, 48 h
# [12] = survival rescue of mitochondrial mutant cells in low glucose, primary screen, MELAS cybrids, Rieske KO mouse fibroblasts, CellTiter-Glo (AID 1508586;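 active means mean z-score across replicates of 1.96 or higher in either the MELAS or the Rieske mutant cell line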;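 further: z relative to plate mean and SD of compound and empty wells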)
# [13] = molecular target: NAD(+) hydrolase SARM1 (Homo sapiens) (UniProt Q6SZW1); test: SARM1 TIR NADase inhibitors, cell lysate, NAD-Glo luminescence (AID 1508614;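 active means compound whose remaining NAD level is above about 45 nM, limit read from the data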); settings: SAM-TIR HEK293T lysate NADase, at 1 µM, stronger effect = higher value
# [14] = hESC survival regulators, cell-based (AID 493140; call rule not given here;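 further: cells exposed to compounds for four days before counting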); settings: human embryonic stem cell survival screen; stronger effect = higher value
# [15] = measured here: epithelial PC-3E GFP cell survival
# [16] = measured here: mesenchymal TEM4-18 mCherry cell survival
# [17] = stronger effect = lower value, cell number ratio, induced over uninduced
# [18] = measured here: relative caspase fold change +Dox/-Dox
# [19] = measured here: total cells with miR-34 induction, stronger effect = lower value
# [20] = measured here: total cells without miR-34 induction
# [21] = MELAS cybrid survival, CellTiter-Glo 48 h, stronger effect = higher value
# [22] = Rieske KO mouse fibroblast survival, CellTiter-Glo 72 h
# Chain of NAD(+) hydrolase SARM1 (Homo sapiens) (Q6SZW1 whole entry, looked up): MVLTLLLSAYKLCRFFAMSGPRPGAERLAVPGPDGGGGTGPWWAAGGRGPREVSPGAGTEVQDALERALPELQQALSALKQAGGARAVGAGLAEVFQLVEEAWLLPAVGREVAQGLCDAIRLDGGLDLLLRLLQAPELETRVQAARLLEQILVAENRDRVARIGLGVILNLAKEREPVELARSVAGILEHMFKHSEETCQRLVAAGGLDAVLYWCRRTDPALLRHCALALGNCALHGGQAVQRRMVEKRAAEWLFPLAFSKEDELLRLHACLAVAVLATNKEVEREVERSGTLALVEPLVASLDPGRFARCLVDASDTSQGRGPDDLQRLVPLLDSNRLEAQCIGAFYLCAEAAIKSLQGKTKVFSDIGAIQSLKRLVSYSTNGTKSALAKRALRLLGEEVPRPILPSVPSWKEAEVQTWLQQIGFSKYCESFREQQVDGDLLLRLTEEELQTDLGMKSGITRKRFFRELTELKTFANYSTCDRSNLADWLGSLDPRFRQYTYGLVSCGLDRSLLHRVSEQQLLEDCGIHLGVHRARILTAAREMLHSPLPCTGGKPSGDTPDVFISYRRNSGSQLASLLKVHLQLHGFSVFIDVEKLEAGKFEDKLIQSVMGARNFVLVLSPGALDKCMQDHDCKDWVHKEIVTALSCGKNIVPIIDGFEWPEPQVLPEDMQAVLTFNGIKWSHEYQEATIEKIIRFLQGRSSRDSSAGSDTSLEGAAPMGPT
structure (smiles),measurement,setting,value
CCOc1nc2cccc(C(=O)O)c2n1Cc1ccc(-c2ccccc2-c2nn[nH]n2)cc1,parasite load remaining,[1],51% (inactive)
same,viability,[1],130%
same,nuclear beta-catenin stimulation,[2]; at 10 µM,-1.9% (inactive)
same,nuclear beta-catenin stimulation,"[2]; stimulation, at 2 µM",0.8%
same,insulin secretion stimulation,[3],1.4% (inactive)
same,viability decrease,[4],-7.7% (inactive)
same,tube area decrease,[5],5.3% (inactive)
same,GLP1 secretion stimulation,[6],-1.6% (inactive)
same,inhibition of viability,[7],-9.8% (inactive)
same,viability decrease (inhibition),[8],16.8% (inactive)
same,viability decrease (inhibition),[9],-13% (inactive)
same,red/green cell ratio (normalised),[10],1.24 (inactive)
same,normalised cell number,[10]; [15],1.08
same,normalised cell number,[10]; [16],1.35
same,fold change,[11]; [17],1.02 (inactive) and 0.834 (inactive)
same,fold change,[11]; [18],0.596 and 1.3
same,cell count,[11]; [19],7490 and 8900
same,cell count,[11]; [20],7350 and 10700
same,z-score,[12]; [21],-0.183 (inactive) and 0.664 (inactive) and -0.412 (inactive)
same,z-score,[12]; [22],-0.0185 and -0.257 and -0.953
same,remaining NAD,[13],10 nM (inactive)
C[C@@H](O)[C@H]1C(=O)N2C(C(=O)O)=C(SCCN=CN)C[C@H]12,survival,[14],8.25 (inactive)
same,parasite load remaining,[1],97.9% (inactive) and 82.7% (inactive) and 21.5% (inactive)
same,viability,[1],121% and 75.9% and 75.5%
same,nuclear beta-catenin stimulation,[2]; at 10 µM,0.4% (inactive)
same,nuclear beta-catenin stimulation,"[2]; stimulation, at 2 µM",4%
same,insulin secretion stimulation,[3],-0.5% (inactive)
same,viability decrease,[4],6.7% (inactive)
same,tube area decrease,[5],8.2% (inactive)
same,GLP1 secretion stimulation,[6],-1.8% (inactive)
same,inhibition of viability,[7],1.15% (inactive)
same,viability decrease (inhibition),[8],-18.3% (inactive)
same,viability decrease (inhibition),[9],2% (inactive)
same,red/green cell ratio (normalised),[10],0.95 (inactive)
same,normalised cell number,[10]; [15],1.17
same,normalised cell number,[10]; [16],1.11
same,fold change,[11]; [17],1.02 (inactive) and 0.837 (inactive) and 0.836 (inactive)
same,fold change,[11]; [18],2.4 and 1.6 and 1.5
same,cell count,[11]; [19],10800 and 9100 and 8570
same,cell count,[11]; [20],10500 and 10900 and 10300
same,z-score,[12]; [21],0.502 (inactive) and 0.0491 (inactive)
same,z-score,[12]; [22],-0.015 and -0.95
same,remaining NAD,[13],10 nM (inactive)
OC1(c2ccc(Cl)c(C(F)(F)F)c2)CCN(CCCC(c2ccc(F)cc2)c2ccc(F)cc2)CC1,nuclear beta-catenin stimulation,[2]; at 10 µM,-2.1% (inactive)
same,nuclear beta-catenin stimulation,"[2]; stimulation, at 2 µM",27.1%
same,insulin secretion stimulation,[3],0.05% (inactive)
same,viability decrease,[4],117% (active)
same,tube area decrease,[5],112% (active)
same,GLP1 secretion stimulation,[6],51.4% (active)
same,inhibition of viability,[7],124% (active)
same,viability decrease (inhibition),[8],158% (active)
same,viability decrease (inhibition),[9],101% (active)
same,red/green cell ratio (normalised),[10],0.98 (inactive)
same,normalised cell number,[10]; [15],0.98
same,normalised cell number,[10]; [16],0.96
same,fold change,[11]; [17],0.677 (active) and 0.99 (inactive)
same,fold change,[11]; [18],1.19 and 0.678
same,cell count,[11]; [19],3030 and 2930
same,cell count,[11]; [20],4480 and 2970
same,z-score,[12]; [21],-0.344 (inactive)
same,z-score,[12]; [22],-0.197
same,remaining NAD,[13],10 nM (inactive)
COc1cc(C(=O)N2CCOCC2)cc(OC)c1OC,parasite load remaining,[1],75.3% (inactive)
same,viability,[1],105%
same,nuclear beta-catenin stimulation,[2]; at 10 µM,0.3% (inactive)
same,nuclear beta-catenin stimulation,"[2]; stimulation, at 2 µM",-0.7%
same,insulin secretion stimulation,[3],-1.8% (inactive)
same,viability decrease,[4],14.1% (inactive)
same,tube area decrease,[5],-2.8% (inactive)
same,GLP1 secretion stimulation,[6],6.1% (inactive)
same,inhibition of viability,[7],-2.4% (inactive)
same,viability decrease (inhibition),[8],30.7% (inactive)
same,viability decrease (inhibition),[9],20.1% (inactive)
same,red/green cell ratio (normalised),[10],1.06 (inactive)
same,normalised cell number,[10]; [15],1.01
same,normalised cell number,[10]; [16],1.07
same,fold change,[11]; [17],0.951 (inactive)
same,fold change,[11]; [18],1.55
same,cell count,[11]; [19],11700
same,cell count,[11]; [20],12300
same,z-score,[12]; [21],0.673 (inactive)
same,z-score,[12]; [22],0.477
same,remaining NAD,[13],10 nM (inactive)
